Results from paper PMC7862700, “An all-to-all approach to the identification of sequence-specific readers for epigenetic DNA modifications on cytosine”.

Experiments:
Assay in all cases: DAPPL (digital affinity profiling via proximity ligation, sequencing); 10 mM Tris-HCl pH 7.5, 50 mM NaCl, 1 mM DTT, 4% glycerol, room temperature, 30 min; GST-TFs on glutathione beads, 16-mer random dsDNA library, 0.1% formaldehyde crosslink after washing; high values mean tight binding
Conditions in all cases: protein: recombinant; tags: N-terminal GST; dsDNA, one strand shown
[1] = biological target: T1, ERF (Homo sapiens, UniProt P50548 1-548)
T1 sequence: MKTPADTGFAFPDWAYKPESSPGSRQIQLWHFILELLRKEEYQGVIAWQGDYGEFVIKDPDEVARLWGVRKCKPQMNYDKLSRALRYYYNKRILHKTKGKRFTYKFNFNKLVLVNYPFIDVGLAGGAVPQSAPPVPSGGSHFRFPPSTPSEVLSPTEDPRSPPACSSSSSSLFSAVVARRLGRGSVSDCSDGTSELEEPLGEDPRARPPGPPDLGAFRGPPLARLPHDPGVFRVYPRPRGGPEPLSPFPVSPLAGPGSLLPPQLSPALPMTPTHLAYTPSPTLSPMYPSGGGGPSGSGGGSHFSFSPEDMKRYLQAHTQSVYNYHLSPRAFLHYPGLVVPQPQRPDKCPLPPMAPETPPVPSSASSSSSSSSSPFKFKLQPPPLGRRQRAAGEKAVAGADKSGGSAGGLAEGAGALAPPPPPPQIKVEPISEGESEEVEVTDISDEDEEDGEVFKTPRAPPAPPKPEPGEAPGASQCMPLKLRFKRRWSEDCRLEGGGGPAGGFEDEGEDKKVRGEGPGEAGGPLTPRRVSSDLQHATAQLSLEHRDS
In short: (§1)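 GST fusions of human transcription factors were expressed in yeast and captured with glutathione beads. Once given DNA barcodes and pooled alongside a tag-only sample, they were incubated for 30 min at room temperature with 200 nmole of a random double-stranded 16-mer DNA library in Tris/NaCl/DTT/glycerol buffer, then washed, crosslinked (0.1% formaldehyde), proximity-ligated, PCR-amplified and sequenced on an Illumina NextSeq500. The binding signal of each hexamer is its read frequency for a factor divided by its frequency for the tag-only sample.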

[2] = biological target: T2, ETV3L (Homo sapiens, UniProt Q6ZN32 1-361)
T2 sequence: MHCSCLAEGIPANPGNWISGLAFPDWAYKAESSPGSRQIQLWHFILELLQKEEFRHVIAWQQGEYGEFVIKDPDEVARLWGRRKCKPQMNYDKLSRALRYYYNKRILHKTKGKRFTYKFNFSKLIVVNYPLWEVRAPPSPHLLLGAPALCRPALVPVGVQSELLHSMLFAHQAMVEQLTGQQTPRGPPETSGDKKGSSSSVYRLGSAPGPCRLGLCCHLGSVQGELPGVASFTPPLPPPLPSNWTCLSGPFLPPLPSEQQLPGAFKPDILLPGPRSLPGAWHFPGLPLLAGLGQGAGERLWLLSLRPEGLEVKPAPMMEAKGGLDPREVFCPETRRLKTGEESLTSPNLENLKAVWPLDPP
In short: as §1

[3] = biological target: T3, ETS2 (Homo sapiens, UniProt P15036 1-469)
T3 sequence: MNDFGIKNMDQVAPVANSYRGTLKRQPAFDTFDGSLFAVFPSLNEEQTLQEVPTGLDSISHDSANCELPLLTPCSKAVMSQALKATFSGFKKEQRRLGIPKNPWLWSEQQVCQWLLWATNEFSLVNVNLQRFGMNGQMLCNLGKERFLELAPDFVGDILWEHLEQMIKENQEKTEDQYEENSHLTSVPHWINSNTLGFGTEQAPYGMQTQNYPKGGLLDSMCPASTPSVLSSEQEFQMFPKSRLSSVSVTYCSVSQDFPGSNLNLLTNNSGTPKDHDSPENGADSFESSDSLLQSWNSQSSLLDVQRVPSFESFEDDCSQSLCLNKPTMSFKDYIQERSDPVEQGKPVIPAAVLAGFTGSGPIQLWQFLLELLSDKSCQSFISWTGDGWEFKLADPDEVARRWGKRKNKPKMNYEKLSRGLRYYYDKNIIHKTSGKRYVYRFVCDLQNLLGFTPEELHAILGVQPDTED
In short: as §1

[4] = biological target: T4, SPDEF (Homo sapiens, UniProt O95238 1-335)
T4 sequence: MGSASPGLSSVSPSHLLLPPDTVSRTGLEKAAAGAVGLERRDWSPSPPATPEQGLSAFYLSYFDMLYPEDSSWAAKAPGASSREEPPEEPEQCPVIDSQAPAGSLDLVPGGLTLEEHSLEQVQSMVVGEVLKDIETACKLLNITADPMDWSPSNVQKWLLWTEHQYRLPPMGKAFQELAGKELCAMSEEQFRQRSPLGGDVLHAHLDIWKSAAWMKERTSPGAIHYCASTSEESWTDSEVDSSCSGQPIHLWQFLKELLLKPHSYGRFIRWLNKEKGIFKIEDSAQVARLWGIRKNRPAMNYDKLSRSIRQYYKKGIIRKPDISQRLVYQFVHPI
In short: as §1

[5] = biological target: T5, ETV7 (Homo sapiens, UniProt Q9Y603 1-341)
T5 sequence: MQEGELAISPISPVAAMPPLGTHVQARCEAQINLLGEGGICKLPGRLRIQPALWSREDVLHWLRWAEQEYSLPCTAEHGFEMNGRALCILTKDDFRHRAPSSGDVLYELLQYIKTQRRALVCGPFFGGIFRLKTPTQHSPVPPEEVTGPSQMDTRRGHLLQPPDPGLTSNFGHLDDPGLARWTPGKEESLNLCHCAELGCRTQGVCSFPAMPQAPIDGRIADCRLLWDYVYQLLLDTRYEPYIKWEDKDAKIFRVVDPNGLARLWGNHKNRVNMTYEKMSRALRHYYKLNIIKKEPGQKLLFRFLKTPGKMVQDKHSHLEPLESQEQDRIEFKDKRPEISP
In short: as §1

[6] = biological target: T6, ELF5 (Homo sapiens, UniProt Q9UKW6-2 1-255)
T6 sequence: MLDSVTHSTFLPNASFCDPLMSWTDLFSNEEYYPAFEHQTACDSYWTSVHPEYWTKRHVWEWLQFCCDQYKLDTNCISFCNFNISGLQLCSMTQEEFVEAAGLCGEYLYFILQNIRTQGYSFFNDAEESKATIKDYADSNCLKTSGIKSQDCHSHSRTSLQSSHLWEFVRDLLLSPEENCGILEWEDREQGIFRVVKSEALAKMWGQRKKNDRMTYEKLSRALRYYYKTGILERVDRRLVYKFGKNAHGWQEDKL
In short: as §1

[7] = biological target: T7, ETV3 (Homo sapiens, UniProt P41162-2 1-143)
T7 sequence: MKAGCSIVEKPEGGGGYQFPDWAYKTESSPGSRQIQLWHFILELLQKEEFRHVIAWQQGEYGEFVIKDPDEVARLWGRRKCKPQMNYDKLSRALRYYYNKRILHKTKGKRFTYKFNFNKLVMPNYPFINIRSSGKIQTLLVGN
In short: as §1

[8] = biological target: ETV6 (Homo sapiens, UniProt P41212 1-452)
ETV6, sequence (P41212 whole entry): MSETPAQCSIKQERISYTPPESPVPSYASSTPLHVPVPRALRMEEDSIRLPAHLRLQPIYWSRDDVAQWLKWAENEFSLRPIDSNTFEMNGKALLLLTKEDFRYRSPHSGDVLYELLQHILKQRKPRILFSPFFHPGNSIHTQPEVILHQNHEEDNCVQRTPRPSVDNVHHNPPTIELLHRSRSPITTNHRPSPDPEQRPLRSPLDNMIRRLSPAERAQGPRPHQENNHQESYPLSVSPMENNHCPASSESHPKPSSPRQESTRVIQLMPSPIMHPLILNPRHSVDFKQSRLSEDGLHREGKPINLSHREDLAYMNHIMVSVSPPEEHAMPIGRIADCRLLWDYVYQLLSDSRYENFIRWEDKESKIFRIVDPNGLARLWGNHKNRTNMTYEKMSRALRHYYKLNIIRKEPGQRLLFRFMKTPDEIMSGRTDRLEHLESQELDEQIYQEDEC
In short: as §1

Sequence	binding signal [1]	binding signal [2]	binding signal [3]	binding signal [4]	binding signal [5]	binding signal [6]	binding signal [7]	binding signal [8]
TGGAAT	1.22 fold enrichment (6-mer frequency, TF over GST control)	1.3 fold enrichment (6-mer frequency, TF over GST control)	1.3 fold enrichment (6-mer frequency, TF over GST control)	1.28 fold enrichment (6-mer frequency, TF over GST control)	1.27 fold enrichment (6-mer frequency, TF over GST control)	1.18 fold enrichment (6-mer frequency, TF over GST control)	1.24 fold enrichment (6-mer frequency, TF over GST control)	1.15 fold enrichment (6-mer frequency, TF over GST control)
AACTTC	2.22 fold enrichment (6-mer frequency, TF over GST control)	2.51 fold enrichment (6-mer frequency, TF over GST control)	2.63 fold enrichment (6-mer frequency, TF over GST control)	2.21 fold enrichment (6-mer frequency, TF over GST control)	2.3 fold enrichment (6-mer frequency, TF over GST control)	3.55 fold enrichment (6-mer frequency, TF over GST control)	2.57 fold enrichment (6-mer frequency, TF over GST control)	2.76 fold enrichment (6-mer frequency, TF over GST control)
TACGGA	1.28 fold enrichment (6-mer frequency, TF over GST control)	1.34 fold enrichment (6-mer frequency, TF over GST control)	1.38 fold enrichment (6-mer frequency, TF over GST control)	1.47 fold enrichment (6-mer frequency, TF over GST control)	1.18 fold enrichment (6-mer frequency, TF over GST control)	1.51 fold enrichment (6-mer frequency, TF over GST control)	1.43 fold enrichment (6-mer frequency, TF over GST control)	1.39 fold enrichment (6-mer frequency, TF over GST control)
TGGACA	1.08 fold enrichment (6-mer frequency, TF over GST control)	1.06 fold enrichment (6-mer frequency, TF over GST control)	1.12 fold enrichment (6-mer frequency, TF over GST control)	1.04 fold enrichment (6-mer frequency, TF over GST control)	1.06 fold enrichment (6-mer frequency, TF over GST control)	1.02 fold enrichment (6-mer frequency, TF over GST control)	1.06 fold enrichment (6-mer frequency, TF over GST control)	1.09 fold enrichment (6-mer frequency, TF over GST control)
TGTACG	1.14 fold enrichment (6-mer frequency, TF over GST control)	1.2 fold enrichment (6-mer frequency, TF over GST control)	1.17 fold enrichment (6-mer frequency, TF over GST control)	1.29 fold enrichment (6-mer frequency, TF over GST control)	1.09 fold enrichment (6-mer frequency, TF over GST control)	1.14 fold enrichment (6-mer frequency, TF over GST control)	1.1 fold enrichment (6-mer frequency, TF over GST control)	1.18 fold enrichment (6-mer frequency, TF over GST control)
CGGCTA	1.07 fold enrichment (6-mer frequency, TF over GST control)	1.19 fold enrichment (6-mer frequency, TF over GST control)	1.07 fold enrichment (6-mer frequency, TF over GST control)	1.25 fold enrichment (6-mer frequency, TF over GST control)	1.26 fold enrichment (6-mer frequency, TF over GST control)	1.19 fold enrichment (6-mer frequency, TF over GST control)	1.12 fold enrichment (6-mer frequency, TF over GST control)	1.27 fold enrichment (6-mer frequency, TF over GST control)
CAACTA	1.24 fold enrichment (6-mer frequency, TF over GST control)	1.29 fold enrichment (6-mer frequency, TF over GST control)	1.3 fold enrichment (6-mer frequency, TF over GST control)	1.32 fold enrichment (6-mer frequency, TF over GST control)	1.24 fold enrichment (6-mer frequency, TF over GST control)	1.26 fold enrichment (6-mer frequency, TF over GST control)	1.2 fold enrichment (6-mer frequency, TF over GST control)	1.25 fold enrichment (6-mer frequency, TF over GST control)
AATTCT	1.33 fold enrichment (6-mer frequency, TF over GST control)	1.29 fold enrichment (6-mer frequency, TF over GST control)	1.29 fold enrichment (6-mer frequency, TF over GST control)	1.23 fold enrichment (6-mer frequency, TF over GST control)	1.26 fold enrichment (6-mer frequency, TF over GST control)	1.22 fold enrichment (6-mer frequency, TF over GST control)	1.25 fold enrichment (6-mer frequency, TF over GST control)	1.25 fold enrichment (6-mer frequency, TF over GST control)
TATTCG	1.17 fold enrichment (6-mer frequency, TF over GST control)	1.16 fold enrichment (6-mer frequency, TF over GST control)	1.13 fold enrichment (6-mer frequency, TF over GST control)	1.1 fold enrichment (6-mer frequency, TF over GST control)	1.19 fold enrichment (6-mer frequency, TF over GST control)	1.09 fold enrichment (6-mer frequency, TF over GST control)	1.19 fold enrichment (6-mer frequency, TF over GST control)	1.02 fold enrichment (6-mer frequency, TF over GST control)
GGATAT	1.62 fold enrichment (6-mer frequency, TF over GST control)	1.55 fold enrichment (6-mer frequency, TF over GST control)	1.66 fold enrichment (6-mer frequency, TF over GST control)	2.38 fold enrichment (6-mer frequency, TF over GST control)	1.48 fold enrichment (6-mer frequency, TF over GST control)	1.92 fold enrichment (6-mer frequency, TF over GST control)	1.71 fold enrichment (6-mer frequency, TF over GST control)	1.6 fold enrichment (6-mer frequency, TF over GST control)
CTAGTA	1.17 fold enrichment (6-mer frequency, TF over GST control)	1.08 fold enrichment (6-mer frequency, TF over GST control)	1.18 fold enrichment (6-mer frequency, TF over GST control)	1.11 fold enrichment (6-mer frequency, TF over GST control)	1.11 fold enrichment (6-mer frequency, TF over GST control)	1.08 fold enrichment (6-mer frequency, TF over GST control)	1.13 fold enrichment (6-mer frequency, TF over GST control)	1.12 fold enrichment (6-mer frequency, TF over GST control)
CTGGAC	1.03 fold enrichment (6-mer frequency, TF over GST control)	1.22 fold enrichment (6-mer frequency, TF over GST control)	1.07 fold enrichment (6-mer frequency, TF over GST control)	1.12 fold enrichment (6-mer frequency, TF over GST control)	1.09 fold enrichment (6-mer frequency, TF over GST control)	1.16 fold enrichment (6-mer frequency, TF over GST control)	1.06 fold enrichment (6-mer frequency, TF over GST control)	1.09 fold enrichment (6-mer frequency, TF over GST control)
TCAAAG	1.08 fold enrichment (6-mer frequency, TF over GST control)	1.12 fold enrichment (6-mer frequency, TF over GST control)	1.12 fold enrichment (6-mer frequency, TF over GST control)	1.01 fold enrichment (6-mer frequency, TF over GST control)	1.1 fold enrichment (6-mer frequency, TF over GST control)	1.04 fold enrichment (6-mer frequency, TF over GST control)	1.07 fold enrichment (6-mer frequency, TF over GST control)	1.09 fold enrichment (6-mer frequency, TF over GST control)
CCTAAC	1.53 fold enrichment (6-mer frequency, TF over GST control)	1.45 fold enrichment (6-mer frequency, TF over GST control)	1.38 fold enrichment (6-mer frequency, TF over GST control)	1.41 fold enrichment (6-mer frequency, TF over GST control)	1.25 fold enrichment (6-mer frequency, TF over GST control)	1.39 fold enrichment (6-mer frequency, TF over GST control)	1.32 fold enrichment (6-mer frequency, TF over GST control)	1.3 fold enrichment (6-mer frequency, TF over GST control)
ACCGGA	2.82 fold enrichment (6-mer frequency, TF over GST control)	2.97 fold enrichment (6-mer frequency, TF over GST control)	3.14 fold enrichment (6-mer frequency, TF over GST control)	4.52 fold enrichment (6-mer frequency, TF over GST control)	2.74 fold enrichment (6-mer frequency, TF over GST control)	3.2 fold enrichment (6-mer frequency, TF over GST control)	3.45 fold enrichment (6-mer frequency, TF over GST control)	3.16 fold enrichment (6-mer frequency, TF over GST control)
